# Bioassay records deposited in PubChem BioAssay by Sanford-Burnham Center for Chemical Genomics.
# PLAP activator – human PLAP activation. P05187. purified PLAP enzyme, luminescent substrate read-out; stronger effect = higher value. activation fold at 20 µM. hit rate 1.2% among 96,000; in the data active means activation fold above about 2
# HePTP inh – human HePTP phosphatase inhibition; P35236; recombinant HePTP phosphatase activity, OD absorbance; inhibition, % at 20 µM; hit rate 0.64% among 110,000; in the data active means inhibition above about 50%;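 further: plate controls were vehicle for no effect and reference inhibitor for full effect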
# CD11b adhes inh – inhibitors of human CD11b/CD18 binding to fibrinogen; K562 CD11b/CD18 adhesion to fibrinogen, ATPlite luminescence; Mn2+ added to activate the integrin; hit rate 0.54% among 93,000; P05107+P11215; AID 1497; inhibition, % at 10 µM;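 active means primary inhibition of 50% or more at 10 µM, then 40% or more on retest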
# Target sequence (P05107 whole entry, looked up, other chains not shown): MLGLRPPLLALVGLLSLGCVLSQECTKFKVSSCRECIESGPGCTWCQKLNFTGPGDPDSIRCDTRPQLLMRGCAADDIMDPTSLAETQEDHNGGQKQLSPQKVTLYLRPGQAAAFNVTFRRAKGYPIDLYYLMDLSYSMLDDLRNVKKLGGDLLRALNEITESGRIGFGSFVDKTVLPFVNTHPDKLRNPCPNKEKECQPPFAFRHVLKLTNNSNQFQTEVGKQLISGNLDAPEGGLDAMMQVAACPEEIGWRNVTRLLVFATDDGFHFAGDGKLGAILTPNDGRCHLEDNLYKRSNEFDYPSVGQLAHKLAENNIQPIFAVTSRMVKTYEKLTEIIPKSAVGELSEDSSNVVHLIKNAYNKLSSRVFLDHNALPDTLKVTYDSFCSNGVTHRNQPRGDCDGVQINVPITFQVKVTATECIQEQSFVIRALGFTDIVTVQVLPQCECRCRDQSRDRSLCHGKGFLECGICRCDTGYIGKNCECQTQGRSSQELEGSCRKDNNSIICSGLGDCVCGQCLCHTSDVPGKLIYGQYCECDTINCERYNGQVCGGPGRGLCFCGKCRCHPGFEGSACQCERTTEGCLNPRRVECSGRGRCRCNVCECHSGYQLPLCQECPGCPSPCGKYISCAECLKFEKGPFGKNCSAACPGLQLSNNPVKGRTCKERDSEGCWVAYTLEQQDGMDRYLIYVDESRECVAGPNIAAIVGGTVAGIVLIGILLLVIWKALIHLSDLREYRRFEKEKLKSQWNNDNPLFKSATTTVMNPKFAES
# Mac1 fbg enh – increases human CD11b/CD18 adhesion to fibrinogen. K562 CD11b/CD18 adhesion to fibrinogen, ATPlite luminescence. activation, % at 10 µM. hit rate 0.07% among 93,000. AID 1499;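 active means 10 µM primary screen giving 50% or more activity, confirmed by 40% or more on retest at that dose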
# Active calls of the source: *; . = not tested or not shown; ! = not confirmed by another sample. A selection: hits, their analogues and other compounds. The true share with any hit is near 1.5%.
SMILES,PLAP activator,HePTP inh,CD11b adhes inh,Mac1 fbg enh
CCN(CC)S(=O)(=O)c1ccc(NC(=O)c2ccccc2N(C)S(C)(=O)=O)cc1,2.1*,.,-48.5,-3.6
CCC1=NN2C(=N)/C(=C/c3ccc(-c4ccc([N+](=O)[O-])cc4OC)o3)C(=O)N=C2S1,.,-11.5,.,.
CCC(=O)N1CCc2cc(S(=O)(=O)NC(CC(C)C)C(=O)N3CCc4ccccc43)ccc21 (centres undefined),1,2.3,-24.7,10.1
CCOCCCn1c(SCC(=O)NCc2ccco2)nc2c(sc3ccccc32)c1=O,1.4,.,56.0*,-0.5
CCOC(=O)Cn1c(=O)oc2cc(S(=O)(=O)NCc3ccccn3)ccc21,2*,6.2,-5.8,-1.7
CCc1ccc(NC(=O)CN(c2cccc(Cl)c2)S(=O)(=O)c2ccccc2)cc1,.,6.7,.,.
CCOc1cccc(-c2nnc3sc(-c4cc(OC)c(OC)cc4OC)nn23)c1,1,-1.6,0.5,2.0
O=C(Nc1ccc(I)cc1Cl)c1cc2ccccc2o1,.,3.0,.,.
CC(C(=O)O)N1C(=O)/C(=C/C=C/c2ccco2)SC1=S (centres undefined),1,.,.,.
COc1ccc(OC)c(Nc2nc(-c3sc(NC(=O)C(C)(C)C)nc3C)cs2)c1,1.1,.,-6.2,1.0
Cc1ccccc1-n1c(SCc2ccccn2)nc2n[nH]c(C)c2c1=N,2.3*,.,2.6,11.1
O=C1N=C(N2CCOCC2)S/C1=C/c1ccc(Cl)cc1,.,101.9*,.,.
O=C(NNC1=C(C(=O)C(F)(F)F)CCC1)c1ccccc1Cl,2.1*,.,1.2,1.9
Fc1ccc(NC(=S)N2N=CCC2c2ccccc2)cc1 (centres undefined),1.3,.,-13.7,-1.1
CCN(CC)S(=O)(=O)c1ccc(NC(=O)c2ccccn2)cc1,0.9,-3.0,-3.3,-0.7
COc1ccc(CCNc2ncnc3c2oc2ccccc23)cc1OC,1,-11.4,.,.
O=C(COC(=O)c1cccc([N+](=O)[O-])c1)c1ccc(Br)cc1,.,5.5,.,.
O=C(CSc1ncn[nH]1)Nc1nnc(-c2ccccc2)s1,2.3*,-7.1,-4.6,-2.3
COC(=O)CSc1ncc(C#N)c(N)n1,1.1,-0.5,5.8,-6.1
c1ccc2c(c1)ncn2CCCCOc1ccc2c(c1)CCC2,1.7,.,82.0*,-4.0
COc1ccc(Cl)cc1NC(=O)Cc1ccc(Br)cc1,.,7.8,.,.
COCC(C)n1c(C)cc(C(=O)COc2ccc(S(=O)(=O)N3CCOCC3)cc2Cl)c1C (centres undefined),2*,6.2,23.6,0.5
COC(=O)[C@H](CCSC)NC(=O)Nc1ccc(C)cc1C,2.7*,0.8,9.2,-0.2
CC(=O)NN1C(=O)/C(=C/c2cc3c(cc2[N+](=O)[O-])OCO3)SC1=S,.,92.9*,.,.
COc1ccccc1NC(=O)c1ccc(N2C(=O)c3ccc([N+](=O)[O-])cc3C2=O)cc1,.,-11.3,.,.
SMILES,PLAP activator,HePTP inh,CD11b adhes inh,Mac1 fbg enh
COc1cc(Br)c(Br)c(/C=N\NC(=O)c2ccccc2Cl)c1O,.,-7.3,.,.
O=C(CSc1nc2ccc(N3C(=O)c4ccccc4C3=O)cc2s1)Nc1cccc([N+](=O)[O-])c1,.,79.6*,.,.
CC(=O)Nc1ccc(NC(=S)NC(NC(=O)c2cccc([N+](=O)[O-])c2)C(Cl)(Cl)Cl)cc1 (centres undefined),.,10.0,.,.
CC(C)(C)C1CCc2c(sc3c2c(=O)n(Cc2ccccc2)c2n[nH]c(=S)n32)C1 (centres undefined),.,-2.6,.,.
Brc1ccc2[nH]c3c(N4CCc5ccccc5C4)ncnc3c2c1,1.1,.,74.6*,-0.4
COC(=O)c1c(N)sc(C(=O)Nc2ccccc2OC)c1C,.,65.8*,.,.
c1ccc(-c2n[nH]c(-c3ccccn3)n2)nc1,2.8*,3.9,-30.2,0.1
O=C1/C(=C/c2ccc(Br)cc2)SC(=S)N1c1cccc(Br)c1,.,5.5,.,.
COc1ccc(-n2c(N)c(C(=O)NCC3CCCO3)c3nc4ccccc4nc32)c(OC)c1 (centres undefined),2*,2.2,-2.2,-2.5
CCOC(=O)c1ccc(N2C(=O)c3n[nH]c(C)c3C2c2ccccn2)cc1 (centres undefined),2.5*,7.5,-4.3,5.6
C=CCOc1ccc(/C=C/C(=O)c2ccc(F)cc2)cc1,.,7.0,.,.
COc1cccc(C(c2c(C)[nH]n(-c3ccccc3)c2=O)c2c(C)[nH]n(-c3ccccc3)c2=O)c1O,.,-14.5,.,.
Cc1nc2sccn2c1-c1csc(NCc2ccccc2)n1,1.1,-1.5,108.9*,-9.1
CC(=O)NC1=NC(=O)/C(=C/c2cc(C)n(-c3cccc(C(=O)O)c3)c2C)S1,.,100.9*,.,.
O=S(=O)(Nc1nnc(-c2ccccc2)s1)c1ccc(Cl)cc1,1.1,-1.7,86.1*,-9.5
O=C(/C=C/c1ccc([N+](=O)[O-])cc1)Nc1ccc(Cl)c(Cl)c1,.,-8.4,.,.
O=C(CSc1nc2ccc(N3C(=O)c4ccccc4C3=O)cc2s1)Nc1ccc(F)cc1,.,0.2,.,.
CC1=CC(C)(C)N(S(=O)(=O)c2ccc(C)cc2)c2ccc(C)cc21,0.6,-12.3,76.5*,-5.4
COc1cc(CNC2CCCC2)cc(Cl)c1OCc1ccccc1F,2*,.,46.9,1.4
O=C(NCC(c1cccs1)N1CCOCC1)c1ccccc1NS(=O)(=O)c1ccc(Cl)cc1 (centres undefined),.,.,79.2*,-6.1
COc1cc(CNC2CCCCCC2)cc(OC)c1O,1,7.5,-0.7,-6.0
CCOc1ccc(N2C(=O)/C(=C/c3ccc(C(=O)OC)cc3)SC2=S)cc1,.,-0.3,.,.
Cc1cc(C=C2C(=O)c3ccccc3C2=O)c(-c2ccccc2)n1-c1ccccc1,.,-6.4,.,.
Cc1ccc(OCCSCc2nc3ccccc3[nH]2)cc1,1,.,.,.
CCc1nnc(NC(=O)c2sc3nc4cc(C)ccc4cc3c2N)s1,1.2,.,-11.3,100.3*
SMILES,PLAP activator,HePTP inh,CD11b adhes inh,Mac1 fbg enh
O=C(Nc1ccc(S(=O)(=O)N2CCc3ccccc32)cc1)c1cccc([N+](=O)[O-])c1,.,-3.1,.,.
Cc1cc(Nc2ccc(N3CCC(C)CC3)cc2)n2ncnc2n1,2*,-6.1,-35.4,7.8
O=C1NC(=S)N(c2ccc(F)cc2)C(=O)/C1=C/c1cc(Cl)c(O)c(Cl)c1,.,13.8,.,.
O=C(CSc1nc2ncccc2[nH]1)NCc1ccccc1,2.4*,4.0,-7.0,-2.2
Oc1cccc(C=Nc2ccccc2O)c1,.,-16.5,.,.
COCCCNC(=S)NNC(=O)c1ccc2c(c1)OCO2,2.2*,.,.,.
C=CCN1C(=O)C(CC(=O)O)SC1=Nc1c(C)n(C)n(-c2ccccc2)c1=O (centres undefined),1.3,3.5,3.0,-3.1
CC1(C)OC(=O)C(=Cc2ccc(I)o2)C(=O)O1,.,102.3*,.,.
O=C(/C=C/c1ccc(F)cc1)NC(=S)Nc1cccc(O)c1,.,6.7,.,.
Oc1c(N=Nc2cccc(Br)c2)sc2ccccc12,.,18.7,.,.
Cc1ccccc1C(=O)NNC(=O)Cc1ccccc1,2*,1.6,7.1,-3.1
CC(=O)NC(=S)Nc1ccc(NC(=O)COc2ccc(Cl)cc2Cl)cc1,1.1,.,11.9,52.9*
O=C(/C=C/c1ccccc1)C1C(=O)c2ccccc2C1=O,.,.,86.8*,-7.1
COC(=O)c1sc(NC(=O)CCc2ccccc2)c(C(=O)OC)c1C,.,104.0*,.,.
